Reference: PubChem BioAssay AID1159580 (chemical genetic matrix, 2015)
Among all 5,500 compounds or so, about 2,000 (36%) were called active. Roughly 18% stayed inconclusive and do not appear here. Cut-off read from the data, not from the text of the source: active = normalized growth mostly below about 0.91 (no sharp cut-off); inconclusive = no clear call, values can overlap the other calls; inactive = mostly above about 0.92. The list shows a part of the results.

Test: chemical genetic growth profiling, strain panel (AID 1159580);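 note: tested at 20 µM; growth read once vehicle control cultures reached saturation at 30 °C; 1 = growth at the plate median or of vehicle wells; lower values mean less growth of the strain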
Details: growth OD

Measured: normalized growth

Cc1ccnc(NS(=O)(=O)c2ccc(N)cc2)n1
inactive: S. cerevisiae deletion strains, locus YJR075W, strain HOC1, active compounds read low 1.02 | S. cerevisiae deletion strains, locus YKL009W, strain mrt4, active compounds read low 1.01 | S. cerevisiae deletion strains, locus YKL068W, active compounds read low 1 | S. cerevisiae deletion strains, locus YKL085W, strain MDH1 (second series), active compounds read low 1.01 | S. cerevisiae deletion strains, locus YKL085W, strain MDH1, active compounds read low 1.01 | S. cerevisiae deletion strains, locus YKL160W, strain elf1, active compounds read low 1.01 | S. cerevisiae deletion strains, locus YKL190W, strain CNB1, active compounds read low 0.985 | S. cerevisiae deletion strains, locus YKR001C, strain vps1, active compounds read low 1.02 | S. cerevisiae deletion strains, locus YKR026C, strain gcn3, active compounds read low 1.01 | S. cerevisiae deletion strains, locus YKR091W, strain srl3, active compounds read low 0.998 | S. cerevisiae deletion strains, locus YLL001W, strain dnm1, active compounds read low 1.01 | S. cerevisiae deletion strains, locus YLL026W, active compounds read low 1 | S. cerevisiae deletion strains, locus YLL041C, strain sdh2, active compounds read low 1 | S. cerevisiae deletion strains, locus YLR027C, strain aat2, active compounds read low 1 | S. cerevisiae deletion strains, locus YLR039C, strain RIC1, active compounds read low 1.04 | S. cerevisiae deletion strains, locus YLR058C, strain SHM2, active compounds read low 1.02 | S. cerevisiae deletion strains, locus YLR102C, strain apc9, active compounds read low 1.01 | S. cerevisiae deletion strains, locus YLR113W, strain HOG1, active compounds read low 0.984 | S. cerevisiae deletion strains, locus YLR221C, strain rsa3, active compounds read low 0.98 | S. cerevisiae deletion strains, locus YLR258W, strain gsy2, active compounds read low 0.975 | S. cerevisiae deletion strains, locus YLR262C, strain YPT6 (second series), active compounds read low 1.04 | S. cerevisiae deletion strains, locus YLR262C, strain YPT6, active compounds read low 1.05 | S. cerevisiae deletion strains, locus YLR268W, strain sec22, active compounds read low 1.03 | S. cerevisiae deletion strains, locus YLR320W, strain mms22, active compounds read low 0.961 | S. cerevisiae deletion strains, locus YLR330W, strain CHS5, active compounds read low 1.01 | S. cerevisiae deletion strains, locus YLR342W, strain FKS1 (second series), active compounds read low 1 | S. cerevisiae deletion strains, locus YLR342W, strain FKS1, active compounds read low 1.01 | S. cerevisiae deletion strains, locus YLR357W, strain rsc2, active compounds read low 1.04 | S. cerevisiae deletion strains, locus YLR370C, strain arc18, active compounds read low 1 | S. cerevisiae deletion strains, locus YLR371W, strain rom2, active compounds read low 1.01 | S. cerevisiae deletion strains, locus YLR384C, strain iki3, active compounds read low 1.01 | S. cerevisiae deletion strains, locus YLR418C, strain cdc73, active compounds read low 1.07 | S. cerevisiae deletion strains, locus YML016C, strain PPZ1, active compounds read low 1.01 | S. cerevisiae deletion strains, locus YML032C, strain rad52, active compounds read low 1.01 | S. cerevisiae deletion strains, locus YML120C, strain ndi1, active compounds read low 1.02 | S. cerevisiae deletion strains, locus YML124C, strain tub3, active compounds read low 1.01 | S. cerevisiae deletion strains, locus YMR058W, strain fet3, active compounds read low 1 | S. cerevisiae deletion strains, locus YMR078C, strain ctf18, active compounds read low 1.01 | S. cerevisiae deletion strains, locus YMR125W, strain sto1, active compounds read low 0.995 | S. cerevisiae deletion strains, locus YMR129W, active compounds read low 0.998 | S. cerevisiae deletion strains, locus YMR205C, strain PFK2, active compounds read low 1.01 | S. cerevisiae deletion strains, locus YMR223W, strain ubp8, active compounds read low 1 | S. cerevisiae deletion strains, locus YMR231W, strain pep5, active compounds read low 1 | S. cerevisiae deletion strains, locus YMR263W, strain SAP30, active compounds read low 0.996 | S. cerevisiae deletion strains, locus YMR307W, strain GAS1, active compounds read low 1.01 | S. cerevisiae deletion strains, locus YNL067W, strain RPL9B, active compounds read low 1.02 | S. cerevisiae deletion strains, locus YNL071W, strain lat1, active compounds read low 0.987 | S. cerevisiae deletion strains, locus YNL128W, strain TEP1, active compounds read low 1.02 | S. cerevisiae deletion strains, locus YNL153C, strain GIM3, active compounds read low 1.01 | S. cerevisiae deletion strains, locus YNL183C, strain NPR1, active compounds read low 0.972 | S. cerevisiae deletion strains, locus YNL209W, strain ssb2, active compounds read low 0.982 | S. cerevisiae deletion strains, locus YNL233W, strain BNI4, active compounds read low 1.01 | S. cerevisiae deletion strains, locus YNL248C, strain rpa49, active compounds read low 1.01 | S. cerevisiae deletion strains, locus YNL250W, strain rad50, active compounds read low 1.03 | S. cerevisiae deletion strains, locus YNL271C, strain bni1, active compounds read low 1.02 | S. cerevisiae deletion strains, locus YNL298W, strain CLA4, active compounds read low 1.02 | S. cerevisiae deletion strains, locus YNL307C, strain MCK1, active compounds read low 1.02 | S. cerevisiae deletion strains, locus YNL322C, strain KRE1 (second series), active compounds read low 0.998 | S. cerevisiae deletion strains, locus YNL322C, strain KRE1, active compounds read low 1 | S. cerevisiae deletion strains, locus YNR049C, strain mso1, active compounds read low 1.01 | S. cerevisiae deletion strains, locus YNR052C, strain pop2, active compounds read low 1.03 | S. cerevisiae deletion strains, locus YOL006C, strain TOP1, active compounds read low 1.03 | S. cerevisiae deletion strains, locus YOL012C, strain htz1 1.03 | S. cerevisiae deletion strains, locus YOL147C, strain pex11, active compounds read low 1.02 | S. cerevisiae deletion strains, locus YOR001W, strain rrp6, active compounds read low 1.01 | S. cerevisiae deletion strains, locus YOR061W, strain CKA2, active compounds read low 1.01 | S. cerevisiae deletion strains, locus YOR069W, strain VPS5, active compounds read low 1.01 | S. cerevisiae deletion strains, locus YOR070C, strain gyp1, active compounds read low 0.989 | S. cerevisiae deletion strains, locus YOR080W, strain dia2, active compounds read low 1.01 | S. cerevisiae deletion strains, locus YOR083W, strain WHI5, active compounds read low 0.979 | S. cerevisiae deletion strains, locus YOR106W, strain vam3, active compounds read low 0.975 | S. cerevisiae deletion strains, locus YOR136W, strain idh2, active compounds read low 1.01 | S. cerevisiae deletion strains, locus YOR144C, strain elg1, active compounds read low 1.02 | S. cerevisiae deletion strains, locus YOR184W, strain ser1, active compounds read low 1.03 | S. cerevisiae deletion strains, locus YOR231W, strain MKK1, active compounds read low 0.98 | S. cerevisiae deletion strains, locus YOR265W, strain rbl2, active compounds read low 1.01 | S. cerevisiae deletion strains, locus YOR270C, strain vph1, active compounds read low 1.04 | S. cerevisiae deletion strains, locus YOR290C, strain snf2, active compounds read low 0.964 | S. cerevisiae deletion strains, locus YOR316C, strain cot1, active compounds read low 1.01 | S. cerevisiae deletion strains, locus YPL051W, strain arl3, active compounds read low 1.01 | S. cerevisiae deletion strains, locus YPL055C, strain LGE1, active compounds read low 0.988 | S. cerevisiae deletion strains, locus YPL078C, strain atp4, active compounds read low 1.03 | S. cerevisiae deletion strains, locus YPL106C, strain sse1, active compounds read low 0.968 | S. cerevisiae deletion strains, locus YPL240C, strain hsp82, active compounds read low 0.989 | S. cerevisiae deletion strains, locus YPL241C, strain CIN2, active compounds read low 1.01 | S. cerevisiae deletion strains, locus YPL256C, strain CLN2, active compounds read low 0.965 | S. cerevisiae deletion strains, locus YPR119W, strain clb2, active compounds read low 1.01 | S. cerevisiae deletion strains, locus YPR141C, strain kar3, active compounds read low 1.03 | S. cerevisiae deletion strains, locus YPR163C, strain tif3, active compounds read low 1.03 | S. cerevisiae deletion strains, locus YPR167C, strain met16, active compounds read low 1 | S. cerevisiae deletion strains, strain wtn01, active compounds read low 1.02 | S. cerevisiae strains, strain wild type, active compounds read low 0.999
